In all, about 53,000 sequences went through this assay and about 3,700 (7%) were called active. This excerpt belongs to a sample that is enriched for actives. A number with no mark means an inactive call.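 How the source made its calls: active means gene knockdowns whose robust z-score for IL-1 alpha signal is at least 2 or at most -2, so actives lie on both sides; inactive means the rest.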
Assay: Components of the Cytosolic LPS Sensing Pathway: Gene Identification via Genome-wide siRNA Screen;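 further: robust z of the log signal after scaling to non-targeting control siRNA wells of the plate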
Conditions: RAW264.7 macrophages, IL-1a HTRF, actives lie on both sides, screened at 100 nM (by protocol), cells primed 5 h with Pam3CSK4 first
Summary of the method: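 Read-out: IL-1a HTRF on supernatant, divided by plate negative-control median ×100, log-transformed and converted to robust z-score. Cells were RAW264.7 given 100 nM siRNA, Pam3CSK4-primed 5 hours, then LipidA-transfected 24 hour.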

Sequence | z-score
GGUGUGUUUUCAUGUUUUUTT against Rel | 0.388
CCAGCAAGUAAAACAAGCUTT against Olfr803 | 0.998
GGCUCAGAUCUUUGACUACTT against Pnp | -0.232
GGAUCAUUUCUGGCAAGAGTT against Irf7 | -0.379
GGCCAAUCUCACCUGGACATT against Man2b1 | -0.421
GGGAAAAUAUCAAGUGUAGTT against Tmem60 | 0.567
CCAAUAUGCUCAGUAUUACTT against Eya4 | -1.36
GGCCAUGAAUAUGGAGUCCTT against Cptp | 0.623
GCUGAUGUUAAAUUCGCAGTT against Serpinb3b | 1.33
GGUUGAAACUGCUCUCAAGTT against Prl2a1 | 1.77
GAUCUAGGACAGCUUAGAUTT against Avpr1b | -0.955
GGCUCAAAGCCAAUCUGAATT against Recql4 | 2.06 (active)
GUUUCUCCAUGGAGUCAUUTT against Psmb5 | -0.742
GGGAGUUCAACUUGAUGUATT against Irf6 | -1.45
GCAAAUGUAUUAUGUCCUUTT against Gm5478 | 0.0907
GGAGAGGAACAGGAACAGATT against Ankrd9 | 0.557
GCCUUGGUCCUUAAAUAUATT against Slc7a2 | -0.414
GGAAGAUGGGCGACUCUAUTT against Pkmyt1 | 0.176
GCUUUUUUAUGCAUUCCAATT against Rock1 | 0.575
GGCACUCCUGAUGUUCUCUTT against Cyb561d2 | -2.96 (active)
GCCACUGGAGUAUAGCCAGTT against Pcnx3 | 0.019
GGACGGUCCUCUUAAAAGATT against Chat | -0.394

Sequence | z-score
GGUGAAGACAGAAUUUCCGTT against 1700128F08Rik | -1.01
CGCCUUCAUAAUGUAGUUGTT against Defb37 | 0.601
GCAUUAAGCACGAGAAAAATT against Slc18a2 | 0.575
GGAAAGAUGUCAAAGAAAUTT against Gnat2 | -1.14
GGAAAAUCAAGACCUAUGGTT against Obox6 | -1.37
GGCCAGAUAUUAUAAGAAATT against Gtdc1 | 0.332
GGAUAUCAAAGACAAAGCATT against Vps53 | -2.58 (active)
GGGCUUGUAUCUACCAUGGTT against Strbp | 2.18 (active)
GGCAAAACAACUUUAUUCCTT against Ucp2 | 1.14
GUUCCCUACAAGUUCUUCCTT against Phox2a | 1.54
GGAACUGAAUGCGGAAUUCTT against Chil1 | 0.261
GGAAGUUUUGGCUUAGGCATT against Tmco5b | 1.58
GGGCCACACAGAAAUGGUUTT against Ank1 | 0.994
GUGCUCUAUGUCUUCACUGTT against Ltb4r2 | -1
GGGCCAUGAUAGGACACACTT against Nme4 | 2.97 (active)
GCUGUGGUAAACUGAAACUTT against Glis2 | -1.89
CCGAAUUGAAAUCACAAGCTT against Nup43 | -1.31
GGGAAUGAGUCAGCUCUUUTT against Cd163 | -0.667
GCUAAGUCGGAGCAGUUUUTT against Clba1 | 2.07 (active)
GGGUUUAUAAAACUGAAGUTT against Cav2 | 0.672
GGAUGAAUGGAAUUUACUGTT against Fbh1 | 0.406
CCUAGAUUCGGACAAGGAUTT against Kctd5 | -0.424

Sequence | z-score
GCCAAUCGUAACUUGCUAATT against Arhgap19 | 0.865
GCUAAAAAUGGUUGUGUGATT against Six3os1 | -1.62
GGAGAGUAUCAGCAAUGAATT against Impg2 | 1.02
GGCAACAGUACCAAAGACATT against Rps24 | 0.483
CCAAGUCUUUGCCUACGUGTT against Dsn1 | 2.39 (active)
GGACAAGUAUGAAUGUCUATT against Ptk2b | 1.25
CCUGAUGUUAUUCCUUUUATT against Klhl20 | -0.524
CCACGGUUAUGAUGACGACTT against Dyrk1b | 1.89
GGUCUGUGCAAGCAAAUCGTT against Cacng2 | -0.153
GGAGUUCUUGGUCUCUUUGTT against Fam214a | -0.124
GGAGACAGUUCAGAAGUGGTT against Glp2r | 0.0837
GGCAUUCUGAAAACAACUCTT against Hvcn1 | 2.02 (active)
GGGUCAUCCACUUUGUCAGTT against Fam177a | -0.584
GCCUUCUGGCAAGAAUCUUTT against Krtap9-3 | 1.21
GGUGGAGAAGAAAUCUAAGTT against Eif4g1 | -0.344
GCGAGAGAUGAAAUGGGUGTT against Tbc1d10c | 1.07
CGGACACACUUUGUUAUUATT against 4833420G17Rik | 0.198
CGACCUAACCAACAUGCUUTT against Asap3 | 0.0248
GGUACUACAAGCUAGCUGUTT against Scd4 | -0.114
GGUGGUACGCAGACUAAAUTT against Ulk1 | 2.94 (active)
GGAGCUGUCUCUACGAAACTT against Myoz3 | 1.27
CCAUGUAUGCCUCAACAUATT against Ltf | 0.517

Sequence | z-score
CGUUUCAGAGUGUUUGUGGTT against Lgalsl | -0.173
GGUGUCCACAUUAAAUUACTT against Foxb1 | 2.21 (active)
GGUAACGAUGCUGGAAUUCTT against Sdcbp | 4.37 (active)
CGUGAUUUCAGUGAGGGUGTT against Tarsl2 | 0.996
GGACUAUCAUCUGAUGCCATT against Klhl18 | 2.45 (active)
GUUAGAUGCCCUCAAGUUCTT against Trappc6a | -0.857
CCAGCUAUGAAUCAGAAUGTT against Bend6 | 2.6 (active)
GGAGAGCUCUAUGGAUCGATT against Fgf16 | 0.784
GCAAGUCCUCUACCUUCUCTT against Vmn1r210 | -1.65
GGAGAGCAGAUGUGAUUCUTT against Mrm2 | -0.561
GGCUUUACGAGGAAAAAGGTT against Pex1 | 2.09 (active)
GGCAAAACAUGCUUGGACCTT against Zfp687 | 2.31 (active)
GGCUAUAAUGAACCAGCUGTT against Ubr3 | -0.208
GGACUUCAACAAGACCAUCTT against Proser2 | 1.55
CCGACUUCGUACAAUGACCTT against Slc1a6 | 1.45
CCUGUAAUGAGUAUGACAUTT against Commd10 | 0.397
UAAGGCCAUCUAGUGGAGATT against C8g | -0.199
GCGUAUUUUAUGGAUGAAATT against Nfkbiz | -2.42 (active)
CGAUGCUAGAGAUUAAUCATT against Rdh10 | -0.0597
GGCCUUUGAUGACAUGUACTT against Bpifb1 | -0.378
GGAUAACUCCUUAUUUAACTT against Teddm3 | 1.25
CCAUGUCAAACACCUUAGUTT against Crebzf | 1.26

Sequence | z-score
GGAUUUCUGUGGAGAUGGGTT against Cchcr1 | 0.444
CGGUAUCUACAUCAUAAACTT against Rpsa | 0.172
GGAUUCACACAGAGGUAAATT against Zfp169 | -0.215
UUAAGGAAAUGUUCUGUUCTT against Olfr426 | 0.797
GGAAUUUCAAAGAGACAAATT against Cyfip1 | -0.423
GGAGACUGCUAUAUUGGCUTT against 1700092C17Rik | -0.147
CCGAUUUCCACAUCUGUCATT against Fam104a | -2.45 (active)
GGCAGAACGGAAUAAAAUGTT against Stag2 | -3.03 (active)
GGAGUUUUGGGUGAUGAUATT against Olfr974 | -2.41 (active)
CCCAGUUGCUAUGCUUGACTT against Defb37 | 1.68
GGACUGUUGAAUAAAACCUTT against Rnps1 | -2.29 (active)
GGUGAAAACAAUGACUUUGTT against Zbtb44 | 0.256
GGAAGCGUAAAUAAGUGUCTT against Emp2 | 0.772
GGCAACCAGAUAUUUGUUATT against Myef2 | 0.549
GCGGUUUGUCUUCAACAAGTT against Il1b | 0.22
GCCAGUAACCAGAAAAUUGTT against Sycp3 | -2.01 (active)
GGACAAUGAUUUUCUGAUUTT against Sv2b | 0.962
CCUCCUGUACGAACACGCATT against Sars2 | -0.118
GGUAAACAUGUCUAUGACUTT against Fpr-rs7 | -2.09 (active)
CCAACUGCACUGUCAAACUTT against Tbcc | -0.224

— PubChem BioAssay AID1508600 (Functional Genomics Laboratory (NCATS/FGL), 2020)
